Measured values: the supplement of paper PMC11732987, “Enantioselective OTUD7B fragment discovery through chemoproteomics screening and high-throughput optimisation” (Communications Chemistry, 2025)

Tests used:
Assay in all cases: log2 ratio of Biotin-Ahx-Ub-VS probe labelling (compound/DMSO); higher = less target engagement, active = hit call of the paper (q ≤ 0.05, log2 ratio ≤ -1)
Conditions in all cases: treatment time: 3 h
[1] = compound: CCC1N(CCc2sccc12)C(=O)CCl
Outline: (§1)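 Compound at 50 or 200 µM, or DMSO, was applied for 3 h in triplicate to HEK293T lysate (495 µg per sample, Tris/CHAPS/IGEPAL buffer with protease inhibitors), after which Biotin-Ahx-Ub-VS was added at 0.5 µM final for 1 h. The labelled DUBs were pulled down with NeutrAvidin, digested with LysC and trypsin, and run by diaPASEF LC-MS/MS. Ratios are averaged base-two logs of compound over DMSO from median-normalised label-free quantities by unpaired t-test, counting only proteins with at least 2 unique peptides.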

[2] = compound: CN1c2ccccc2C(CS1(=O)=O)NC(=O)CCl
Outline: as §1

[3] = compound: Cl.ClCC(=O)N1CCc2ncncc2C1
Outline: as §1

[4] = compound: Cl.Cn1ncc2C(CCCc12)NC(=O)CCl
Outline: as §1

[5] = compound: ClCC(=O)NC1CCOc2ccccc12
Outline: as §1

[6] = compound: ClCC(=O)NC1CCCc2ccccc12
Outline: (§2)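 These values are averaged ratios of compound to vehicle, tested by unpaired t-test. HEK293T lysate (495 µg per sample) was preincubated in triplicate with compound across a concentration series or vehicle for 3 h and then with Biotin-Ahx-Ub-VS at 0.5 µM final for 1 h. Deubiquitinases carrying the probe were NeutrAvidin-enriched, digested with LysC and trypsin, and measured by diaPASEF LC-MS/MS. Ratios are expressed as log2 from global-median-normalised Spectronaut label-free quantities, and only proteins with two or more unique peptides were included.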

[7] = compound: ClCC(=O)N[C@@H]1CCCc2ccccc12
Outline: as §2

[8] = compound: ClCC(=O)N[C@H]1CCCc2ccccc12
Outline: as §2

[9] = compound: CCC1N(CCc2cc(OC)c(Cl)cc12)C(=O)CCl
Outline: as §1

[10] = compound: CCCC1N(CCc2cc(OC)c(OC)cc12)C(=O)CCl
Outline: as §1

Measured: log2 ratio of Biotin-Ahx-Ub-VS probe labelling

USP9X (UniProt Q93008)
UniProt Q93008, sequence (Q93008 whole entry): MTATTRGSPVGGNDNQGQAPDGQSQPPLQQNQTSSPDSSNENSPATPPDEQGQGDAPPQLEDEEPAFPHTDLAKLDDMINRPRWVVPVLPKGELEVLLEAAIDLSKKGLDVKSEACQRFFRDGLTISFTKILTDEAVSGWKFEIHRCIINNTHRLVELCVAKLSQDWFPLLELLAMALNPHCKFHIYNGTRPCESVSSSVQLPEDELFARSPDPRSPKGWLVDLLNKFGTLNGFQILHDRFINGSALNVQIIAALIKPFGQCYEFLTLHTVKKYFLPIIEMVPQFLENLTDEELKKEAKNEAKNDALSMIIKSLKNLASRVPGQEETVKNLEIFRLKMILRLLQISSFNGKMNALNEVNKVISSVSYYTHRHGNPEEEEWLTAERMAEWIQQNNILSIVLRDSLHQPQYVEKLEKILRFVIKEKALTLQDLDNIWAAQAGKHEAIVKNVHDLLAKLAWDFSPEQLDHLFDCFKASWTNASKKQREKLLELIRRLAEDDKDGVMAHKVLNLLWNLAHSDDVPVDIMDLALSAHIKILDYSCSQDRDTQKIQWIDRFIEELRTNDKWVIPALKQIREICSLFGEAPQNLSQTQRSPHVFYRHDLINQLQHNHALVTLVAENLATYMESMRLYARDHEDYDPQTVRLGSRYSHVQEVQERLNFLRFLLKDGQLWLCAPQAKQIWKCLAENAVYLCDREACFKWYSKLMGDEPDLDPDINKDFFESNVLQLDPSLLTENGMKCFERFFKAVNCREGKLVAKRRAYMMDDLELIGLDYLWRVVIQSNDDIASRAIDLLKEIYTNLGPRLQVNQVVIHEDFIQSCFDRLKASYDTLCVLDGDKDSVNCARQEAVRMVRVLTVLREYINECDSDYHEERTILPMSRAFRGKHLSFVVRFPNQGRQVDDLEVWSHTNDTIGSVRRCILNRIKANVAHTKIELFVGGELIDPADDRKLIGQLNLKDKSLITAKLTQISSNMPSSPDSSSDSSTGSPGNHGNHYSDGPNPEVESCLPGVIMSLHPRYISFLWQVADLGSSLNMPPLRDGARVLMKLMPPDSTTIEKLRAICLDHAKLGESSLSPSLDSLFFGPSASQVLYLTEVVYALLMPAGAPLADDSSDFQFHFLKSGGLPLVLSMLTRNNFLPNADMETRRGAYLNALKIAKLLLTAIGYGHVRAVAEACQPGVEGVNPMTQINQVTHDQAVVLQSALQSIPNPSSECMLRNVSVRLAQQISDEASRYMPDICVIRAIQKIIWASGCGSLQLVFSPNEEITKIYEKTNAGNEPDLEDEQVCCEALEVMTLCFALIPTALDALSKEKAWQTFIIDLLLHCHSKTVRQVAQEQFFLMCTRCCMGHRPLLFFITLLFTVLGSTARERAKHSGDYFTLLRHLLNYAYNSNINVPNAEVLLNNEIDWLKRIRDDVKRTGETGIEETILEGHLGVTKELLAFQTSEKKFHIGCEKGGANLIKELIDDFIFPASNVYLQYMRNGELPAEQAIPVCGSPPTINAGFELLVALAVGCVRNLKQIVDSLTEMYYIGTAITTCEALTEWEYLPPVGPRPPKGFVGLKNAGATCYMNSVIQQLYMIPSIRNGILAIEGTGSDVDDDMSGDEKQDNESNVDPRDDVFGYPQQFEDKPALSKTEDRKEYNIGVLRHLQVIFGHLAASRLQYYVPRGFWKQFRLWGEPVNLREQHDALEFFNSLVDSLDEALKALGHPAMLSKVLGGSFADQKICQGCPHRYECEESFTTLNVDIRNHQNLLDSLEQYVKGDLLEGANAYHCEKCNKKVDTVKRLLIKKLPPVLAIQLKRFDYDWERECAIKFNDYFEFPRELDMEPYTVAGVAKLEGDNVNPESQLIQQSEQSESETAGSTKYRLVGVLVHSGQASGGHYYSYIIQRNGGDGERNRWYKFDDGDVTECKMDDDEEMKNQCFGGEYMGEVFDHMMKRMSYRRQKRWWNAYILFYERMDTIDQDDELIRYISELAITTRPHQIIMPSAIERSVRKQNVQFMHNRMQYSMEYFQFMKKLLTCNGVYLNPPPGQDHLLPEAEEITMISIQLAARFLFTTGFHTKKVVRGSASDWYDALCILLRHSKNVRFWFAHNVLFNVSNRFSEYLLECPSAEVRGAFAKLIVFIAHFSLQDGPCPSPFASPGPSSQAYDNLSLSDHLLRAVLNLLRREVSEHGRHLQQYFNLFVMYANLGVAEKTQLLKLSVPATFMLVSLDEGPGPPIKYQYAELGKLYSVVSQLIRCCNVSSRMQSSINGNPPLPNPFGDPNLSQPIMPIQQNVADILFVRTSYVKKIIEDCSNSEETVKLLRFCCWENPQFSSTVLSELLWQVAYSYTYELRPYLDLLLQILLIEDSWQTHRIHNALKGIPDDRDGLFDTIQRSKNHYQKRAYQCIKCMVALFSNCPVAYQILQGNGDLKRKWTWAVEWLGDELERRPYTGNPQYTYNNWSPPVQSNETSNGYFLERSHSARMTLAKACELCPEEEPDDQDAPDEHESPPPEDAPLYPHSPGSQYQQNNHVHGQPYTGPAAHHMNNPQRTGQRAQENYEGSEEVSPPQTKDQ
inactive: [1]; compound concentration: 50uM -0.0428 | [1]; compound concentration: 200uM -0.401 | [2]; compound concentration: 50uM -0.081 | [2]; compound concentration: 200uM -0.107 | [3]; compound concentration: 50uM -0.026 | [3]; compound concentration: 200uM -0.376 | [4]; compound concentration: 50uM 0.251 | [4]; compound concentration: 200uM 0.139 | [5]; compound concentration: 50uM 0.133 | [5]; compound concentration: 200uM -0.133 | [6]; compound concentration: 0.78uM -0.00765 | [6]; compound concentration: 1.56uM 0.093 | [6]; compound concentration: 3.13uM -0.0291 | [6]; compound concentration: 6.25uM 0.0092 | [6]; compound concentration: 12.5uM -0.0222 | [6]; compound concentration: 25uM -0.0898 | [6]; compound concentration: 50uM -0.0629 | [6]; compound concentration: 100uM -0.0253 | [6]; compound concentration: 200uM -0.0679 | [7]; compound concentration: 0.78uM -0.0702 | [7]; compound concentration: 1.56uM 0.0356 | [7]; compound concentration: 3.13uM 0.00372 | [7]; compound concentration: 6.25uM -0.00489 | [7]; compound concentration: 12.5uM -0.0481 | [7]; compound concentration: 25uM -0.0408 | [7]; compound concentration: 50uM -0.128 | [7]; compound concentration: 100uM -0.121 | [7]; compound concentration: 200uM -0.242 | [8]; compound concentration: 0.78uM -0.0701 | [8]; compound concentration: 1.56uM 0.0195 | [8]; compound concentration: 3.13uM 0.0203 | [8]; compound concentration: 6.25uM 0.0759 | [8]; compound concentration: 12.5uM -0.0293 | [8]; compound concentration: 25uM -0.0731 | [8]; compound concentration: 50uM -0.0138 | [8]; compound concentration: 100uM -0.119 | [8]; compound concentration: 200uM -0.256 | [9]; compound concentration: 50uM -0.0734 | [9]; compound concentration: 200uM -0.969 | [10]; compound concentration: 50uM -0.249 | [10]; compound concentration: 200uM -0.82

EIF3F (UniProt O00303)
UniProt O00303, sequence (O00303 whole entry): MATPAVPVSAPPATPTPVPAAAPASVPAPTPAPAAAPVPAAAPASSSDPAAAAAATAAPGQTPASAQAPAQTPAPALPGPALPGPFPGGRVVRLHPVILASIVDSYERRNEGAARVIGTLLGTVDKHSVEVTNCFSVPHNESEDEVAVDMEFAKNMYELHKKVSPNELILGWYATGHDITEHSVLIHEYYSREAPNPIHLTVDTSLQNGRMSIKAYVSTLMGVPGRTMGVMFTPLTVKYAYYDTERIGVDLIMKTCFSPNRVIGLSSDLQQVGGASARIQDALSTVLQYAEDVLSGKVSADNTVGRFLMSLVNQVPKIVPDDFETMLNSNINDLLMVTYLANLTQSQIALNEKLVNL
inactive: [1]; compound concentration: 50uM -0.16 | [1]; compound concentration: 200uM -0.05 | [2]; compound concentration: 50uM -0.111 | [2]; compound concentration: 200uM -0.0123 | [3]; compound concentration: 50uM 0.026 | [3]; compound concentration: 200uM -0.017 | [4]; compound concentration: 50uM -0.0544 | [4]; compound concentration: 200uM -0.232 | [5]; compound concentration: 50uM -0.204 | [5]; compound concentration: 200uM 0.0458 | [6]; compound concentration: 0.78uM -0.0827 | [6]; compound concentration: 1.56uM 0.0402 | [6]; compound concentration: 3.13uM -0.164 | [6]; compound concentration: 6.25uM -0.148 | [6]; compound concentration: 12.5uM 0.141 | [6]; compound concentration: 25uM -0.0954 | [6]; compound concentration: 50uM -0.209 | [6]; compound concentration: 100uM -0.401 | [6]; compound concentration: 200uM -0.0132 | [7]; compound concentration: 0.78uM -0.295 | [7]; compound concentration: 1.56uM 0.0826 | [7]; compound concentration: 3.13uM -0.0906 | [7]; compound concentration: 6.25uM -0.461 | [7]; compound concentration: 12.5uM -0.244 | [7]; compound concentration: 25uM -0.214 | [7]; compound concentration: 50uM -0.034 | [7]; compound concentration: 100uM 0.00457 | [7]; compound concentration: 200uM 0.0644 | [8]; compound concentration: 0.78uM -0.0754 | [8]; compound concentration: 1.56uM -0.0584 | [8]; compound concentration: 3.13uM -0.182 | [8]; compound concentration: 6.25uM 0.0402 | [8]; compound concentration: 12.5uM -0.0792 | [8]; compound concentration: 25uM -0.00315 | [8]; compound concentration: 50uM -0.0696 | [8]; compound concentration: 100uM -0.0985 | [8]; compound concentration: 200uM -0.313 | [9]; compound concentration: 50uM -0.015 | [9]; compound concentration: 200uM -0.16 | [10]; compound concentration: 50uM -0.0996 | [10]; compound concentration: 200uM 0.154

PSMD7 (UniProt P51665)
UniProt P51665, sequence (P51665 whole entry): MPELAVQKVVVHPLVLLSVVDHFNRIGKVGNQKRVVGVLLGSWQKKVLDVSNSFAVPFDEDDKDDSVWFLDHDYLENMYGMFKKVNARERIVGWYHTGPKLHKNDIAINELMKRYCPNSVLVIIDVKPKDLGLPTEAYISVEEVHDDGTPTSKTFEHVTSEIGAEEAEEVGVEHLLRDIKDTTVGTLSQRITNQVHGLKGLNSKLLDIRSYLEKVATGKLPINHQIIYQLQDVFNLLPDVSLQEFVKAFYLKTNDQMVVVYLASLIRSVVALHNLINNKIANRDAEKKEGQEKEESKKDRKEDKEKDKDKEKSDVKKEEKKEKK
inactive: [1]; compound concentration: 50uM 0.0196 | [1]; compound concentration: 200uM -0.639 | [2]; compound concentration: 50uM -1.31 | [2]; compound concentration: 200uM 0.533 | [3]; compound concentration: 50uM -3.61 | [3]; compound concentration: 200uM 0.0399 | [4]; compound concentration: 50uM 0.173 | [4]; compound concentration: 200uM 0.483 | [5]; compound concentration: 50uM 1.07 | [5]; compound concentration: 200uM 1 | [6]; compound concentration: 0.78uM -0.113 | [6]; compound concentration: 1.56uM -0.191 | [6]; compound concentration: 3.13uM -0.247 | [6]; compound concentration: 6.25uM -0.311 | [6]; compound concentration: 12.5uM -0.243 | [6]; compound concentration: 25uM -0.439 | [6]; compound concentration: 50uM -0.166 | [6]; compound concentration: 100uM 0.0296 | [6]; compound concentration: 200uM -0.486 | [7]; compound concentration: 0.78uM -0.113 | [7]; compound concentration: 1.56uM 0.319 | [7]; compound concentration: 3.13uM 0.0163 | [7]; compound concentration: 6.25uM -0.0645 | [7]; compound concentration: 12.5uM 0.0151 | [7]; compound concentration: 25uM 0.0566 | [7]; compound concentration: 50uM -0.252 | [7]; compound concentration: 100uM 0.0397 | [7]; compound concentration: 200uM 0.357 | [8]; compound concentration: 0.78uM 0.0931 | [8]; compound concentration: 1.56uM 0.0292 | [8]; compound concentration: 3.13uM 0.0943 | [8]; compound concentration: 6.25uM -0.111 | [8]; compound concentration: 12.5uM -0.00799 | [8]; compound concentration: 25uM -0.0922 | [8]; compound concentration: 50uM 0.0424 | [8]; compound concentration: 100uM -0.132 | [8]; compound concentration: 200uM -0.169 | [9]; compound concentration: 50uM 0.122 | [9]; compound concentration: 200uM 1.79 | [10]; compound concentration: 50uM 0.742 | [10]; compound concentration: 200uM 0.149
